In PubChem BioAssay one finds z-score and composite z-score data, which are given here for four compounds.

Test [1] in a line: optical density shifts of acrAB sulA E. coli – strain DRC41, OD650, 48 h, E. coli filamentation inducer project, primary screen (AID 1152).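 Also: E. coli MC1000 strain DRC41 lacking acrAB efflux pump and sulA.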 The note with it: higher = more signal, called active from +8 up or from −8 down.
The nature of test [2]: probe aLefty1 binding on compound microarray – biochemical, small-molecule microarray, 635/667 nm fluorescence, primary screen (AID 1153).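 Also: score merges spot fluorescence with signal-to-noise ratio from the scanned slide images.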 To be noted: higher = more signal.
Test [3] in a line: plasmodial surface anion channel blockers, osmotic lysis – cell-based, P. falciparum Indochina, OD700, 1 h, primary screen (AID 1154). To be noted: P. falciparum Indochina infected RBC osmotic lysis, higher = more signal, called active from +8 up or from −8 down.
The nature of test [4]: plasmodial surface anion channel blockers, osmotic lysis – cell-based, P. falciparum Indochina, OD700, 2 h, primary screen (AID 1155).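 Also: lysis reports solute entry through the parasite surface anion channel PSAC.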 To be noted: P. falciparum Indochina infected erythrocytes, higher = more signal, called active from +8 up or from −8 down.
Test [5] can be described thus: changes in parasitized red cell lysis, either direction – P. falciparum Indochina, OD700, 3 h, PSAC antagonist project, primary screen (AID 1156). To be noted: P. falciparum-infected erythrocytes, osmotic lysis, higher = more signal, called active from +8 up or from −8 down.
The nature of test [6]: plasmodial surface anion channel blockers, osmotic lysis – cell-based, P. falciparum Indochina, OD700, 18 h, primary screen (AID 1157). To be noted: P. falciparum Indochina infected erythrocytes, osmotic lysis OD700, 18 h; higher = more signal, called active from +8 up or from −8 down.
A short description of test [7]: S6 kinase pathway phospho-S6 level changes – cell-based, A549, cytoblot, luminescence, serum-stimulated, primary screen (AID 1158).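 Also: serum-stimulated A549 lung adenocarcinoma cells; signal is phosphorylated S6 detected by cytoblot immunostaining with HRP secondary.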 The note with it: 5 h, higher = more signal.
For test [8], the target named is NADPH oxidase 2 (Homo sapiens) (UniProt P04839). Kind of test: compounds shifting NOX2 Amplex Red fluorescence – cell-based, HEK293-NOX2, PMA-stimulated, NOX inhibitor project, primary screen (AID 1159). Also: test concentration not given here. To be noted: 45 min, higher = more signal, called active from +8 up or from −8 down.
Sequence of NADPH oxidase 2 (Homo sapiens) (P04839 whole entry, looked up): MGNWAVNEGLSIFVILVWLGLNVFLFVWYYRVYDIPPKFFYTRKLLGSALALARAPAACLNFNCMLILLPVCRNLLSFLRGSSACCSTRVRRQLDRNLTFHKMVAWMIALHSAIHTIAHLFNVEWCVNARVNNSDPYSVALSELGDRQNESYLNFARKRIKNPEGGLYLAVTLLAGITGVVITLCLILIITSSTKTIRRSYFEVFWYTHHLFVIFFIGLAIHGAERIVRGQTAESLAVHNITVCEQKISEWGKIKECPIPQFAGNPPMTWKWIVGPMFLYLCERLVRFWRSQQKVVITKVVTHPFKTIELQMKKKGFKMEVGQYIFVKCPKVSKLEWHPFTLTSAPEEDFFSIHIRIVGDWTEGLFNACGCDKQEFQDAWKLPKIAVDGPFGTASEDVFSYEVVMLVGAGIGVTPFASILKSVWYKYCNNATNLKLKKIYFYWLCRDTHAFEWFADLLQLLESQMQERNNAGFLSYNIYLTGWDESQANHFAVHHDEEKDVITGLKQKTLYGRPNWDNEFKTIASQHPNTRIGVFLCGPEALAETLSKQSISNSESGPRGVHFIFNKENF
Test [9] addresses NADPH oxidase 4 (Homo sapiens) (UniProt Q9NPH5). As to the kind of experiment: compounds shifting NOX4 Amplex Red fluorescence – cell-based, HEK293-NOX4, tetracycline-induced, NOX inhibitor project, primary screen (AID 1160). The note with it: HEK293-NOX4, Amplex Red H2O2 fluorescence, 45 min; higher = more signal, called active from +8 up or from −8 down.
In test [10] the target is NADPH oxidase 5 (Homo sapiens) (UniProt Q96PH1). Kind of test: compounds shifting NOX5 Amplex Red fluorescence – cell-based, HEK293-NOX5, NOX inhibitor project, primary screen (AID 1161). To be noted: HEK293-NOX5, ionomycin, 45 min, higher = more signal.
Sequence of NADPH oxidase 5 (Homo sapiens) (Q96PH1 whole entry, looked up): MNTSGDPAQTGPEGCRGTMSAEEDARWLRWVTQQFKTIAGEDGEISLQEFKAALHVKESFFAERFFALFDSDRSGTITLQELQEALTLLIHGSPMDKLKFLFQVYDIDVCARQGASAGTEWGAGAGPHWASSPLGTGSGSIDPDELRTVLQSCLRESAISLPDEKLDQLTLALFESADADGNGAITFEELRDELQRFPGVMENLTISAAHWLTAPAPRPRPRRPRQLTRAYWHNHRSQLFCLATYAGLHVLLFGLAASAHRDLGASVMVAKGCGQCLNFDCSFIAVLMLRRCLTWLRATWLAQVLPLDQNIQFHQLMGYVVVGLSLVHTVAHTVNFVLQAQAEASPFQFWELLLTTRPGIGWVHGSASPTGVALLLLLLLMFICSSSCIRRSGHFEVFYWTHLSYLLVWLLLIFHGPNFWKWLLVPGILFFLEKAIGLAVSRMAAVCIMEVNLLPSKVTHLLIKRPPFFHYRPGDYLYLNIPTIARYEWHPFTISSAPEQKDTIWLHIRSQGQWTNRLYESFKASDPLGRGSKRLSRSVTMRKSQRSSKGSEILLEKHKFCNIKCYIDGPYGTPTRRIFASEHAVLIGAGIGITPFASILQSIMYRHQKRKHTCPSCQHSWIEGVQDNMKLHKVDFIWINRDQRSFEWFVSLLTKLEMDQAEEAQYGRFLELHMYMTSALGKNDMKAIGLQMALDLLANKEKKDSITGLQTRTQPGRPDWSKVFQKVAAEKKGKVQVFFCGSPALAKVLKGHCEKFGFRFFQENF
Test [11] in a line: compound effects on lung adenocarcinoma cell viability – A549, calcein-AM fluorescence, 48 h, basal, profiling panel (AID 1162). Also: test concentration not given here. The note with it: higher = more signal.
Test [12] can be described thus: compound effects on differentiated 3T3-L1 adipocyte viability – cell-based, 3T3-L1 adipocytes, calcein-AM fluorescence, 48 h, basal, profiling panel (AID 1163). Also: test concentration not given here. The note with it: 3T3-L1 adipocytes viability, higher = more signal.
The nature of test [13]: compound effects on hepatocellular carcinoma cell viability – HepG2, calcein-AM fluorescence, 48 h, basal, profiling panel (AID 1164). Also: test concentration not given here. The note with it: higher = more signal.
Test [14] is described as follows: compound effects on multiple myeloma cell viability – MM1S, calcein-AM fluorescence, 48 h, basal, profiling panel (AID 1165).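 Also: viability of MM1S multiple myeloma cells under basal unstimulated conditions; test concentration not given here.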 To be noted: higher = more signal.
Test [15] in a line: calcein-AM signal in unstimulated myeloma cells – cell-based, calcein-AM fluorescence, 48 h, PK04 Diversity Set, profiling panel (AID 1166).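 Also: cells grown under basal conditions without added stimulus; test concentration not given here.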 To be noted: RPMI8226 myeloma viability, higher = more signal.
Test [16] in a line: JC-1 mitochondrial signal, unstimulated HepG2 cells – cell-based, JC-1 fluorescence, 24 h, 100 nL compound, profiling panel (AID 1167). Also: test concentration not given here. To be noted: HepG2 mitochondrial potential, higher = more signal.
A short description of test [17]: JC-1 mitochondrial signal, unstimulated adipocytes – cell-based, JC-1 fluorescence, 3T3-L1 adipocytes, 24 h, 100 nL compound, profiling panel (AID 1168). Also: test concentration not given here. To be noted: JC-1 mitochondrial fluorescence, higher = more signal, called active from +8 up or from −8 down.
The nature of test [18]: JC-1 mitochondrial signal, unstimulated myeloma cells – cell-based, JC-1 fluorescence, RPMI8226, 24 h, 100 nL compound, profiling panel (AID 1169). Also: test concentration not given here. To be noted: JC-1 mitochondrial potential fluorescence, higher = more signal.
Test [19] can be described thus: JC-1 mitochondrial signal, unstimulated MM1S myeloma – cell-based, JC-1 fluorescence, 24 h, 100 nL compound, profiling panel (AID 1170). Also: test concentration not given here. To be noted: MM1S mitochondrial potential, higher = more signal.
Test [20] in a line: resazurin metabolic signal in A549 cells – cell-based, resazurin fluorescence, 24 h, PK04 Diversity Set, profiling panel (AID 1171). Also: test concentration not given here. To be noted: A549 viability, higher = more signal, called active from +8 up or from −8 down. A general note: Alamar Blue is a resazurin reagent that responds to reducing activity.

Activity calls are given as the source filed them.

Sequence of NADPH oxidase 4 (Homo sapiens) (Q9NPH5 whole entry, looked up): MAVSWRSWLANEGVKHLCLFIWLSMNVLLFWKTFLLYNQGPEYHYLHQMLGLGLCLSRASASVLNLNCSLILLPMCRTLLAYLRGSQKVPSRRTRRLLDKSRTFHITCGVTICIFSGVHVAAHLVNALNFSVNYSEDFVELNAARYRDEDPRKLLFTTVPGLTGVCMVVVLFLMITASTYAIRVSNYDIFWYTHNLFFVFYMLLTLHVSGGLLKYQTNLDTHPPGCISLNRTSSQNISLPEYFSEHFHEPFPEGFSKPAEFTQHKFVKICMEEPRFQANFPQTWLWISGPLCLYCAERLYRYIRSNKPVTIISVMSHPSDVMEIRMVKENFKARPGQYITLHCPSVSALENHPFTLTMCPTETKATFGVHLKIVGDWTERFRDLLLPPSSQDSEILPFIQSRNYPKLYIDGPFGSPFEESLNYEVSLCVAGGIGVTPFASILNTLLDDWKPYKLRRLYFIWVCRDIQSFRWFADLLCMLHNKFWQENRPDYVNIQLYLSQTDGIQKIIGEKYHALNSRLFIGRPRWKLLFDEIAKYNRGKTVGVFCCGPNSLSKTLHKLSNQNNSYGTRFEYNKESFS

With `CCCC=C(CCC)[C@@H](NC(=O)OCC(C)C)c1ccc(C(=O)OC)cc1`, the z-score was -0.531 (inactive) in test [1]; -1.17 (inactive) in [3]; -0.781 (inactive) in test [4]; -1.07 (inactive) in [5]; -1.47 (inactive) in test [6]; 1.31 in [7]. The z-score in test [8] is 0.115 (inactive); in test [9] it was 1.89 (inactive); in test [10], 1.97; in test [11], 0.732; in test [12], -0.196; in test [13] it was 0.0516. The z-score is 0.753 in [14]; 0.528 in test [15]; -0.345 in test [16]; -1.53 (inactive) in test [17]; -0.0219 in [18]; -1.32 in [19]. For the same compound, in test [20], the z-score was 0.293 (inactive). In [2], this compound came in with a composite z-score of 0.506.
Consider `OCCCC1=CC(c2ccc(CN3CCCC3)cc2)N(Cc2cccc(OC(F)(F)F)c2)CC1` (stereo not given), for which the z-score in test [1] was -2.64 (inactive); in test [3], 3.61 (inactive); in test [4], 0.935 (inactive); in test [5] it was 0.524 (inactive); in test [6], 0.749 (inactive); in test [7], -0.791. Besides, the z-score was -5.61 (inactive) in test [8]; -2.06 (inactive) in [9]; -2.16 in test [10]; -4.68 in test [11]; -0.267 in [12]; -4.99 in test [13]. Moreover, the z-score in test [14] is -3.3; in test [15], -3.83; in test [16], -0.125; in [17], 0.367 (inactive); in test [18] it was -0.739; in [19] it was -2.38. In addition, the z-score in [20] was 0.194 (inactive). In test [2], this compound showed a composite z-score of 0.286.
As to `O=C1[C@H]2C=C(I)[C@H](C[C@@H]2OCCCCCCO)[C@@]12CO2`, the z-score was -1.02 (inactive) in [1]; 5.11 (inactive) in test [3]; 0.713 (inactive) in test [4]; 0.487 (inactive) in [5]; 0.035 (inactive) in test [6]; -0.251 in [7]. In addition, the z-score was -0.212 (inactive) in [8]; 0.645 (inactive) in test [9]; -1.22 in [10]; 0.249 in test [11]; -0.0741 in test [12]; -0.394 in [13]. Further, the z-score was -1.22 in [14]; -0.273 in [15]; -1.58 in test [16]; 0.0285 (inactive) in [17]; -0.264 in test [18]; -0.571 in test [19]. In test [20], the z-score is 0.339 (inactive). Moreover, the composite z-score in test [2] came to 0.0834.
As for `CC1=C([C@H](O)CCc2ccccc2)[C@H](CO)n2c(=O)n(-c3ccccc3)c(=O)n2C1`, the z-score is 2.91 (inactive) in test [1]; 1.44 (inactive) in [3]; -0.657 (inactive) in test [4]; -0.237 (inactive) in [5]; -1.48 (inactive) in test [6]; 1.77 in [7]. Moreover, the z-score was -0.53 (inactive) in test [8]; -0.429 (inactive) in test [9]; 0.218 in test [10]; 0.229 in test [11]; 0.273 in test [12]; 0.862 in test [13]. The z-score was 0.5 in [14]; 0.874 in test [15]; -0.303 in test [16]; 0.603 (inactive) in test [17]; -0.237 in test [18]; -1.16 in test [19]. In addition, the z-score in test [20] was -0.331 (inactive). In addition, the composite z-score in test [2] is -0.06.
